# Laboratory results reported in PubChem BioAssay (EPA / NIEHS).
# Records with an inconclusive call do not appear. Some structures have more than one record in an assay (separate samples or runs), and their calls can disagree. Calls of active or inactive are those of the source. How the source made its calls, unless noted: active means hit-call score of the fitted dose curve at least 0.9, where 1 is the maximum; inactive means score below 0.9.
# How the values were obtained:
# [1] = CCTE_Shafer_MEA_acute_per_network_burst_spike_number_std: CCTE's Neural Acute Assay for Standard Deviation of Number of Spikes in a Network Burst, Shafer Lab (AID 2284020);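 further: fitted for decrease in spike-number SD versus DMSO so actives lower it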
# In short: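 Rat cortical cultures, DIV 13/15, 37 C; 20-min stabilisation, 40-min baseline, compound 0.03-40 uM, 40-min re-record. Spikes detected at 8x rms noise (300-5000 Hz band-pass). Readout: % change from baseline in per-burst spike-number SD.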
# [2] = CCTE_Shafer_MEA_acute_per_network_burst_electrodes_number_mean: CCTE's Neural Acute Assay for Mean Number of Electrodes in a Network Burst, Shafer Lab (AID 2284021);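 further: curves fitted for decreases only so hits reduce electrodes per burst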
# In short: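 Primary rat cortical networks, mwMEA, 37 C. 20 min stabilization, 40 min baseline, compound 0.03-40 uM, 40 min re-record. Wells need >=10 active electrodes; percent change per well, negative fitting direction.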
# [3] = CCTE_Shafer_MEA_acute_network_burst_percentage: CCTE's Neural Acute Assay for Percentage of Network Bursts, Shafer Lab (AID 2284022);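 further: curves fitted for loss so actives lower network burst percentage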
# In short: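 Readout is the fraction of spikes falling in network bursts, expressed as per-well percent change from a 40-min pre-exposure baseline. Primary rat cortical neurons on MEA were exposed to 0.03-40 uM compound on DIV 13 or 15 and recorded for 40 min at 37 C.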
# [4] = CCTE_Shafer_MEA_acute_cross_correlation_area: CCTE's Neural Acute Assay for Area of Cross Correlation, Shafer Lab (AID 2284024);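 further: area under pooled inter-electrode spike cross-correlation near zero lag as percent change from own baseline; curves fitted for loss of cross-correlation area so actives lower synchrony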;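 on outcome: rat primary cortical neuron networks on 48-well MEA at DIV 13 or 15 with 40 min exposure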
# In short: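 Plates equilibrated 20 min at 37 C, then 40 min baseline was recorded, compound was added (0.03-40 uM), and a further 40 min was recorded. Wells needed ≥10 active electrodes (≥5 spikes/min) on exposure day.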
# [5] = CCTE_Shafer_MEA_acute_cross_correlation_HWHM: CCTE's Neural Acute Assay for Cross Correlation at Half Width at Half Maximum, Shafer Lab (AID 2284026);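 further: percent change per well from pre-dose baseline in spike cross-correlogram half width; hits are a decrease in cross-correlogram half width relative to DMSO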;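 on outcome: spontaneous network firing of rat primary cortical neurons on multiwell microelectrode arrays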
# In short: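 Rat cortical neuron cultures on microelectrode arrays were equilibrated 20 min at 37 C, recorded 40 min at baseline, then 40 min after compound addition (0.03-40 uM, ≥3 wells). Spikes were detected at 8x rms noise after 300-5000 Hz band-pass filtering.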
# [6] = CCTE_Shafer_MEA_acute_synchrony_index: CCTE's Neural Acute Assay for Synchrony, Shafer Lab (AID 2284027);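 further: network synchrony index of spontaneous spiking in primary rat cortical neurons on MEAs; fitted for loss of signal so actives lower synchrony relative to DMSO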
# In short: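 Plates equilibrated 20 min at 37 C, baseline recorded 40 min, compound (0.03-40 uM) added, then 40 min more recorded. Cells: primary rat cortical neurons, DIV 13 or 15. Per-well synchrony index change analysed in negative direction against DMSO.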
# [7] = target: Estrogen receptor (Homo sapiens) (UniProt P03372); assay: CCTE_Deisenroth_AIME_384WELL_LUC_Active: CCTE's 384-well Estrogen Receptor Transactivation Assay with AIME metabolic competence (ERTA luciferase; metabolism positive), Deisenroth Lab (AID 2284030; active means hit-call score of the fitted dose curve at least 0.9, where 1 is the maximum)
# Chain of Estrogen receptor (Homo sapiens) (P03372 whole entry, looked up): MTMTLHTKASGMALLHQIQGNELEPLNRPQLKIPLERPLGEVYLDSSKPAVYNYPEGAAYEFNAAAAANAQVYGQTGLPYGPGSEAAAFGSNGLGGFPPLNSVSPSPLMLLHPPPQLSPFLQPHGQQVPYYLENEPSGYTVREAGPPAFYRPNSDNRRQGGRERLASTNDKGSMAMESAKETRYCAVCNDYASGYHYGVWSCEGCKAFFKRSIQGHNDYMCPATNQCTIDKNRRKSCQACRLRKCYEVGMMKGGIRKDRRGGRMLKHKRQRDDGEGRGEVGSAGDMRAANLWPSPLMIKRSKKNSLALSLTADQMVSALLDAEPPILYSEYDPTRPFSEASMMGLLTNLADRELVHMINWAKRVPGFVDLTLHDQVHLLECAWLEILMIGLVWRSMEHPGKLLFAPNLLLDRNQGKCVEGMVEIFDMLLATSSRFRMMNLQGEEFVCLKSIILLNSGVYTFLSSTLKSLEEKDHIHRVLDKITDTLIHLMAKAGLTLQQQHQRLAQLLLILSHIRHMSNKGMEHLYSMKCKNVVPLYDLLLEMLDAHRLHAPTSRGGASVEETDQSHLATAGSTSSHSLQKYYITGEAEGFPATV
# In short: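 AIME metabolism-positive mode: chemicals 0.002 - 200 uM, 2 h with alginate-bound PB/BNF-induced rat S9 → medium to VM7Luc4E2 ERTA, 24 h → luciferase. Positive fit vs 17beta-estradiol; n=4 typical.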
# [8] = target: Estrogen receptor (Homo sapiens) (UniProt P03372); assay: CCTE_Deisenroth_AIME_384WELL_LUC_Inactive: CCTE's 384-well Estrogen Receptor Transactivation Assay without AIME metabolic competence (ERTA luciferase; metabolism negative), Deisenroth Lab (AID 2284038; active means hit-call score of the fitted dose curve at least 0.9, where 1 is the maximum;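 further: hits raise estrogen receptor luciferase signal so potencies reflect agonists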)
# In short: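 VM7Luc4E2 ER transactivation, luciferase bioluminescence after 24 h, using medium pre-incubated 2 h with S9-free alginate microspheres. Concentrations 0.002–200 uM; gain of signal fitted relative to 17beta-estradiol.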
# [9] = CCTE_Deisenroth_AIME_384WELL_CTox_Inactive: Cytotoxicity Assessment (CTOX) in CCTE's 384-well Estrogen Receptor Transactivation Assay without AIME metabolic competence (metabolism negative), Deisenroth Lab (AID 2284039; active means hit-call score of the fitted dose curve at least 0.9, where 1 is the maximum;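 further: cell viability via live-cell protease substrate cleaved to fluorescent probe; cells exposed 24 h to medium preincubated 2 h with alginate-water beads without S9; loss of fluorescence signal means loss of viability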)
# In short: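 VM7Luc4E2 human breast cells received conditioned medium from a 2 h incubation of chemical with alginate-water microspheres (no S9), then were exposed 24 h. Viability was read as protease-substrate cleavage to a fluorescent probe; loss of signal was fitted bidirectionally over 0.002–200 uM.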
# [10] = target: Estrogen receptor (Homo sapiens) (UniProt P03372); assay: CCTE_Deisenroth_AIME_384WELL_LUC_Shift: CCTE's 384-well Estrogen Receptor Transactivation Assay with AIME metabolic competence data shift (ERTA luciferase; difference in metabolism positive and negative), Deisenroth Lab (AID 2284041);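 further: shift is response with S9 minus without S9 so positive means metabolism raised ER signal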
# In short: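 Chemicals (0.002–200 uM, 10 points) pre-incubated 2 h with alginate-encapsulated induced male Sprague Dawley rat liver S9 or S9-free, then medium applied 24 h to VM7Luc4E2 cells; luciferase. Endpoint is per-concentration difference, S9-positive minus negative.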
# [11] = CCTE_Shafer_MEA_dev_firing_rate_mean: CCTE's Neural Network Formation Assay for Mean Firing Rate, Shafer Lab (AID 2284031);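 on AC50: curve fitted for loss of firing so AC50 reflects decreased mean firing rate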
# In short: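 Steps: seed rat cortical cells (1.5 x 10^5/well) with laminin on PEI-coated MEA; dose day 0; record DIV 5/7/9/12, full media and compound exchange after DIV 5 and 9 recordings; compute well-mean firing rate AUC.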
# [12] = CCTE_Shafer_MEA_dev_per_burst_spike_percent: CCTE's Neural Network Formation Assay for Percent of Spikes in a Burst, Shafer Lab (AID 2284032)
# In short: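 Value is trapezoidal AUC over recordings on days 5, 7, 9 and 12 of the well-mean fraction of spikes falling in single-electrode bursts; rat cortical cultures exposed continuously from plating, treatment renewed DIV 5 and 9, fitted downward against DMSO.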
# [13] = CCTE_Shafer_MEA_dev_active_electrodes_number: CCTE's Neural Network Formation Assay for Number of Active Electrodes, Shafer Lab (AID 2284040; active means hit-call score of the fitted dose curve at least 0.9, where 1 is the maximum;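 on AC50: potency for loss of active electrodes versus DMSO so lower counts are hits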)
# In short: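 Counts electrodes per well firing at least 5 spikes/min, recorded on days 5, 7, 9 and 12 in rat cortical cultures dosed continuously from plating (treatment refreshed DIV 5, 9). Value is the area under the curve over recordings, fitted downward relative to DMSO.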
# [14] = CCTE_Shafer_MEA_dev_burst_rate: CCTE's Neural Network Formation Assay for Burst Rate, Shafer Lab (AID 2284042)
# In short: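 Rat primary cortical cultures on PEI/laminin MEA; compound from plating, re-dosed at DIV 5, 9 media change. Single-electrode bursts/recording length, well mean of active electrodes; AUC over DIV 5–12 recordings; loss-of-signal vs DMSO.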
# [15] = CCTE_Shafer_MEA_dev_bursting_electrodes_number: CCTE's Neural Network Formation Assay for Number of Bursting Electrodes, Shafer Lab (AID 2284043; active means hit-call score of the fitted dose curve at least 0.9, where 1 is the maximum;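 on AC50: potency is for loss of bursting electrodes relative to DMSO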)
# In short: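 Rat cortical primary neurons, 48-well MEA, 16 electrodes/well; dosing DIV 0–12, re-dosed with full media change DIV 5, 9. Recordings DIV 5/7/9/12, AxIS adaptive spike detector; bursting electrode = ≥1 burst/2 min. AUC across days; loss of signal vs DMSO.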
# [16] = CCTE_Shafer_MEA_dev_per_burst_interspike_interval: CCTE's Neural Network Formation Assay for Burst Interspike Interval, Shafer Lab (AID 2284044);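 on AC50: potency for a decrease of within-burst interspike interval below DMSO level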
# In short: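 Neurons from rat cortex plated onto PEI-coated MEA wells with laminin […] at 1.5 x 10^5 cells/well, then treated from day 0. Media and compound fully replaced on DIV 5 and 9. Extracellular spontaneous firing recorded four times; interspike interval per burst summarised as AUC.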
smiles,measurement,setting,value
CCCCC(CC)COC(=O)c1ccccc1O (configuration not stated),outcome,[1],inactive
same,outcome,[2],inactive
same,outcome,[3],inactive
same,outcome,[4],inactive
same,outcome,[5],inactive
same,outcome,[6],inactive
CCCCC(CC)COCC1CO1 (configuration not stated),outcome,[1],inactive
same,outcome,[2],inactive
same,outcome,[3],inactive
same,outcome,[4],inactive
same,outcome,[5],inactive
same,outcome,[6],inactive
CC=C1CC2C=CC1C2 (configuration not stated),outcome,[7],inactive
same,outcome,[8],inactive
same,outcome,[9],inactive
same,outcome,[10],inactive
OC1CCCC1,outcome,[7],inactive
same,outcome,[8],inactive
same,outcome,[9],inactive
same,outcome,[10],inactive
O=C(c1ccc(O)cc1)c1ccc(O)cc1O,outcome,[1],inactive
same,outcome,[2],inactive
same,outcome,[3],inactive
same,outcome,[4],inactive
same,outcome,[5],inactive
same,outcome,[6],inactive
O=C(C(Cl)Cl)N1CCOC12CCCCC2,outcome,[7],inactive
same,outcome,[8],inactive
same,AC50,[9],19.8 µM (active)
same,outcome,[10],inactive
CN1C(=O)N(C)C(O)C1O (configuration not stated),outcome,[1],inactive
same,outcome,[2],inactive
same,outcome,[3],inactive
same,outcome,[4],inactive
same,outcome,[5],inactive
same,outcome,[6],inactive
Nc1ccc(N)c(Cl)c1,outcome,[1],inactive
same,outcome,[2],inactive
same,outcome,[3],inactive
same,outcome,[4],inactive
same,outcome,[5],inactive
same,outcome,[6],inactive
Nc1ncn([C@@H]2O[C@H](CO)[C@@H](O)[C@H]2O)c(=O)n1,outcome,[1],inactive
same,AC50,[2],5 µM (active)
same,AC50,[3],8.38 µM (active)
same,AC50,[4],0.00671 µM (active)
same,AC50,[5],7.72 µM (active)
same,AC50,[6],9.61 µM (active)
same,AC50,[11],3.41 µM (active)
same,outcome,[11],inactive
same,outcome,[12],inactive
same,AC50,[13],2.13 µM (active)
same,outcome,[13],inactive
same,outcome,[14],inactive
same,AC50,[15],1.34 µM (active)
same,outcome,[15],inactive
same,AC50,[16],2.4 µM (active)
same,outcome,[16],inactive
C=CC(=O)NC(C)(C)CS(=O)(=O)O,outcome,[7],inactive
same,outcome,[8],inactive
same,outcome,[9],inactive
same,outcome,[10],inactive
